From PubChem BioAssay (NCI)
The panel holds about 83,000 compounds, 20% with a hit somewhere; the sample as a whole holds those more often.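 A percent growth of 40 corresponds to 60% growth inhibition; 0 means no net growth; -100 means all cells died. Active threshold: below 10.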 Active and inactive are the calls of the source.

Key:
Assay in all cases: NCI-60 one-dose screen, 48 h (100 = growth as untreated, 0 = no growth, -100 = all killed)
Details in all cases: 10 µM unless noted
[1] = tested on: SK-MEL-2 melanoma
[2] = tested on: EKVX NSCLC
[3] = tested on: SN12C renal
[4] = tested on: UO-31 renal
[5] = tested on: TK-10 renal
[6] = tested on: ACHN renal
[7] = tested on: A498 renal
[8] = tested on: CCRF-CEM leukemia
[9] = tested on: MOLT-4 leukemia
[10] = tested on: SR leukemia
[11] = tested on: OVCAR-8 ovarian
[12] = tested on: OVCAR-5 ovarian
[13] = tested on: OVCAR-4 ovarian
[14] = tested on: SK-OV-3 ovarian
[15] = tested on: IGROV1 ovarian
[16] = tested on: OVCAR-3 ovarian
[17] = tested on: HS 578T breast
[18] = tested on: NCI/ADR-RES ovarian
[19] = tested on: CAKI-1 renal
[20] = tested on: RPMI-8226 leukemia

Measured: growth

COc1ccc(-c2nnc(-c3ccc4c(c3)nc(-c3ccccc3)n4C3CCCCC3)o2)cc1
inactive: [1] 57.9% | [2] 73% | [3] 65.4% | [4] 40.7% | [5] 68.9% | [6] 60.5% | [7] 85.2% | [8] 35.4% | [9] 31.5% | [10] 58.3% | [11] 30.8% | [12] 95.4% | [13] 51% | [14] 84.2% | [15] 89.4% | [16] 43% | [17] 103% | [18] 40.1%

Cn1ncc2c(Nc3ccc(Br)cc3)nc(Nc3ccc(Br)cc3)nc21
inactive: [1] 47.6% | [2] 41% | [3] 47.1% | [4] 68.3% | [5] 73.1% | [6] 40.1% | [19] 37.7% | [8] 27.8% | [9] 26.7% | [20] 23.2% | [11] 59.6% | [12] 56.9% | [13] 51.9% | [14] 78.1% | [15] 48.9% | [16] 68.2% | [18] 21.5%

COc1ccc(-c2nnc(SCC(=O)NC3=NN=C(c4ccccc4)CS3)o2)cc1
inactive: [1] 103% | [2] 101% | [3] 99.8% | [4] 88.1% | [5] 106% | [6] 99.6% | [7] 86.4% | [8] 90.8% | [9] 83.9% | [10] 86.6% | [11] 83% | [12] 102% | [13] 100% | [14] 93.5% | [15] 108% | [16] 107% | [17] 97.3% | [18] 104%

Cc1nc(Nc2ccc(NC(=S)Nc3ccccc3)cc2)nc2nc(Nc3cccc(Cl)c3)[nH]c(=O)c12
inactive: [1] 88.8% | [2] 119% | [3] 97.4% | [4] 96.4% | [5] 142% | [6] 96.7% | [7] 91.3% | [8] 81.2% | [9] 64.9% | [10] 62.7% | [20] 57.2% | [11] 97.2% | [12] 101% | [13] 102% | [14] 95.7% | [16] 139% | [17] 67.1% | [18] 110%

CCn1c(Sc2nnc(Nc3ccccc3)s2)nc2c1c(=O)n(C)c(=O)n2C
inactive: [1] 130% | [2] 86.5% | [3] 96.4% | [4] 73% | [5] 146% | [6] 91% | [19] 93.9% | [8] 117% | [10] 103% | [20] 122% | [11] 103% | [12] 77.4% | [13] 96.5% | [15] 91.4% | [16] 110% | [17] 99.3% | [18] 89.6%

CCCCCCCCCCCCCCCCCC1=NCCN1C(=O)OCCO
inactive: [1] 76.8% | [2] 83.4% | [3] 32.7% | [4] 29.5% | [6] 38.4% | [7] 89.1% | [11] 19.3% | [12] 68.1% | [13] 28.2% | [14] 61.7% | [16] 76% | [17] 11.6% | [18] 51.4%
active: [5] -65.4% | [8] -2.98% | [9] 8.42% | [10] -10.5% | [15] -35.3%

Cc1cc(N(CCCNc2ccnc3cc(Cl)ccc23)Cc2ccccn2)nc(N2CCCC2)n1
inactive: [1] 99.8% | [2] 76.3% | [3] 64.4% | [4] 53.8% | [5] 136% | [6] 93.5% | [19] 76.5% | [8] 53.9% | [20] 48.9% | [11] 73.4% | [12] 87.6% | [13] 63.1% | [14] 102% | [15] 87.5% | [16] 88% | [17] 88.9% | [18] 76.7%

Cl.[Pt].[c-]1ccccc1-c1ccccn1.c1ccc(P(c2ccccc2)C([PH+](c2ccccc2)c2ccccc2)[PH+](c2ccccc2)c2ccccc2)cc1
active: [1] -2.53% | [3] 9.75% | [4] -0.14% | [6] 4.96% | [19] -5.66% | [17] 7.92%
inactive: [2] 10.8% | [5] 21.1% | [8] 14.5% | [10] 20.4% | [11] 15.6% | [12] 22.7% | [13] 21.3% | [15] 17.2% | [16] 11.6% | [18] 60.7%

O=[N+]([O-])c1ccc(-c2cc3c(Nc4ccc(OCc5cccc(Cl)c5)c(Cl)c4)ncnc3s2)cc1
inactive: [1] 79.4% | [2] 68.4% | [3] 85.1% | [4] 59.9% | [5] 70.1% | [6] 63.3% | [7] 72.3% | [8] 52.2% | [9] 47.5% | [10] 48.9% | [11] 53.4% | [12] 88.2% | [13] 41.1% | [15] 76.8% | [16] 26.7% | [17] 82.1% | [18] 68.1%

NC(=Nc1ccc(N)cc1)C(N)=Nc1ccc(N)cc1
active: [1] -7.4%
inactive: [2] 107% | [3] 104% | [4] 92.9% | [5] 87.3% | [6] 93.4% | [7] 91.3% | [10] 134% | [11] 85.3% | [12] 105% | [13] 101% | [14] 126% | [15] 84.7% | [16] 94.1% | [17] 114% | [18] 99.6%

N#Cc1cnn2c(-c3ccc(Cl)cc3)nc(NCCc3ccccc3)nc12
inactive: [1] 89.1% | [2] 87.3% | [3] 99.6% | [4] 72.9% | [5] 102% | [6] 94.2% | [7] 101% | [8] 96.4% | [9] 74.2% | [10] 83.5% | [11] 88.8% | [12] 101% | [13] 85.7% | [14] 74.5% | [15] 83.4% | [16] 99.2% | [17] 99.6% | [18] 90.1%

O=[N+]([O-])c1ccc(-c2cc3c(Nc4ccc(Sc5nc6ccccc6s5)c(Cl)c4)ncnc3s2)cc1
active: [7] -0.884%
inactive: [1] 46.7% | [2] 39.7% | [3] 28.6% | [4] 43.4% | [5] 48.2% | [6] 34.4% | [8] 34.6% | [9] 23.7% | [10] 38.7% | [11] 23.5% | [12] 49.9% | [13] 35.2% | [14] 37.1% | [15] 43.8% | [16] 14.7% | [17] 87.8% | [18] 60.3%

Nc1ccc(-c2cc3c(Nc4ccc(OCc5cccc(F)c5)c(Cl)c4)ncnc3s2)cc1
inactive: [1] 25.3% | [2] 21.5% | [3] 48.4% | [4] 19.6% | [5] 32.5% | [6] 29.6% | [7] 39.3% | [8] 24% | [10] 14.5% | [11] 63.1% | [12] 77.9% | [13] 54.8% | [15] 38.2% | [16] 46.6% | [17] 77% | [18] 50.4%
active: [14] -2.32%

CC1(C)C(=O)/C(=C\c2cccnc2)C[C@]2(C)[C@H]3CC=C4[C@@H]5C[C@@](C)(C(=O)O)CC[C@]5(C)CC[C@@]4(C)[C@]3(C)CC[C@@H]12
inactive: [1] 96.8% | [2] 95.8% | [3] 94.2% | [4] 84.2% | [5] 101% | [6] 95.8% | [19] 86.9% | [8] 81.8% | [9] 87.2% | [20] 71.5% | [11] 89.7% | [12] 107% | [13] 90.6% | [14] 94.9% | [15] 103% | [16] 98.3% | [17] 99.2% | [18] 102%

N#C/C(=C\c1ccc(Br)cc1)n1nnc2ccccc21
inactive: [2] 20% | [10] 11.7% | [11] 17.3% | [17] 19.4%
active: [1] -1.82% | [3] 8.47% | [4] -13.6% | [5] 1.55% | [6] -16.7% | [19] 1.73% | [8] 8.29% | [12] 7.66% | [13] 6.76% | [15] 1.96% | [16] -31.8% | [18] -6.66%

O=[N+]([O-])c1ccc(-c2cc3c(Nc4ccc(Cl)c(C(F)(F)F)c4)ncnc3s2)cc1
active: [1] -4.98% | [2] 7.59% | [3] 2.43% | [4] -3.64% | [5] 9.44% | [6] 4.57% | [7] -13% | [9] 9.22% | [14] -11.5% | [16] 5.57% | [18] 2.94%
inactive: [8] 17.5% | [10] 17% | [11] 10.1% | [12] 26.6% | [13] 11.1% | [15] 38% | [17] 37.9%

COC(=O)[C@]12CC[C@@H](C)[C@H](C)[C@@H]1C1=CC[C@@H]3[C@@]4(C)C(C=O)=C[C@@](C)(CO)C4=CC[C@@]3(C)[C@]1(C)CC2
inactive: [1] 52.4% | [2] 34.4% | [3] 37.6% | [4] 27.8% | [5] 54.4% | [6] 17.1% | [19] 42.8% | [8] 18.7% | [10] 15.5% | [20] 12.8% | [11] 32.2% | [12] 62.9% | [13] 31.7% | [14] 76.3% | [15] 45.4% | [16] 24.3% | [17] 47.5% | [18] 31.9%
